Test results taken from PubChem BioAssay AID1159580 (chemical genetic matrix, 2015).
“And” between values parts separate entries of the source, which are not always exact repeats. Identical values can stand only once. About 2,000 (36%) of roughly 5,500 compounds were called active. Inconclusive results (about 18%) are left out. Rule as the data show it: active = normalized growth mostly below about 0.91 (no sharp cut-off); inconclusive = no clear call, values can overlap the other calls; inactive = mostly above about 0.92. This is one part of the list.

Assay: chemical genetic growth profiling, strain panel (AID 1159580);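 also: tested at 20 µM; growth read once vehicle control cultures reached saturation at 30 °C; 1 = growth at the plate median or of vehicle wells; lower values mean less growth of the strain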
Settings: S. cerevisiae deletion strains, growth OD

Measured: normalized growth

O=C1NC(O)=NC1(c1ccccc1)c1ccccc1
inactive: locus YAL013W, strain DEP1, stronger effect = lower value 1.01 and 0.988 | locus YAL021C, strain ccr4, stronger effect = lower value 1.01 | locus YAL026C, strain drs2, stronger effect = lower value 1.01 | locus YAL030W, strain snc1, stronger effect = lower value 1.02 | locus YAL040C, strain CLN3, stronger effect = lower value 0.959 | locus YBL061C, strain skt5, stronger effect = lower value 1.01 | locus YBR009C, strain hhf1, stronger effect = lower value 1 | locus YBR021W, strain FUR4, stronger effect = lower value 0.995 | locus YBR023C, strain chs3, stronger effect = lower value 1.03 | locus YBR171W, strain sec66, stronger effect = lower value 1.02 | locus YBR229C, strain ROT2, stronger effect = lower value 1 | locus YBR231C, strain swc5, stronger effect = lower value 1.02 | locus YBR279W, strain paf1, stronger effect = lower value 1.01 | locus YCL011C, strain gbp2, stronger effect = lower value 1.02 | locus YCL016C, strain dcc1, stronger effect = lower value 1.02 | locus YCL029C, strain bik1, stronger effect = lower value 1.03 | locus YCL061C, strain MRC1 (second series), stronger effect = lower value 0.986 | locus YCL061C, strain MRC1, stronger effect = lower value 1.01 | locus YCL069W, strain vba3, stronger effect = lower value 1.02 | locus YCR088W, strain abp1, stronger effect = lower value 1.01 | locus YDL005C, strain med2, stronger effect = lower value 1.03 | locus YDL035C, strain GPR1, stronger effect = lower value 1.01 | locus YDL040C, strain nat1, stronger effect = lower value 1.02 | locus YDL074C, strain BRE1, stronger effect = lower value 1.02 | locus YDL101C, strain DUN1, stronger effect = lower value 1.01 | locus YDL134C, strain PPH21, stronger effect = lower value 1.01 | locus YDL185W, strain tfp1, stronger effect = lower value 1.01 | locus YDL192W, strain arf1, stronger effect = lower value 1.01 | locus YDR001C, strain nth1, stronger effect = lower value 1.02 | locus YDR069C, strain doa4, stronger effect = lower value 0.999 | locus YDR101C, strain arx1, stronger effect = lower value 1.01 | locus YDR137W, strain rgp1, stronger effect = lower value 1.04 | locus YDR150W, strain NUM1, stronger effect = lower value 1.01 | locus YDR159W, strain sac3, stronger effect = lower value 0.98 | locus YDR162C, strain NBP2, stronger effect = lower value 1.01 | locus YDR195W, strain ref2 0.987 | locus YDR297W, strain sur2, stronger effect = lower value 1.02 | locus YDR318W, strain mcm21, stronger effect = lower value 1.02 | locus YDR334W, strain swr1, stronger effect = lower value 1.01 | locus YDR335W, strain msn5, stronger effect = lower value 1.02 | locus YDR363W, strain ESC2, stronger effect = lower value 0.954 | locus YDR388W, stronger effect = lower value 1.02 | locus YDR392W, strain spt3, stronger effect = lower value 0.932 | locus YDR502C, strain sam2, stronger effect = lower value 1 | locus YEL003W, strain gim4, stronger effect = lower value 1 | locus YEL037C, strain rad23, stronger effect = lower value 1.01 | locus YEL061C, strain CIN8 (second series), stronger effect = lower value 1.02 | locus YEL061C, strain CIN8, stronger effect = lower value 1.01 | locus YER002W, strain NOP16, stronger effect = lower value 0.972 | locus YER015W, strain faa2, stronger effect = lower value 1 | locus YER016W, strain bim1, stronger effect = lower value 1.02 | locus YER110C, stronger effect = lower value 1.01 | locus YER111C, strain swi4, stronger effect = lower value 1.02 | locus YER155C, strain BEM2 (second series), stronger effect = lower value 0.994 | locus YER155C, strain BEM2, stronger effect = lower value 1.02 | locus YER167W, strain BCK2, stronger effect = lower value 1.01 | locus YFR010W, strain ubp6, stronger effect = lower value 1.01 | locus YGL078C, strain dbp3, stronger effect = lower value 1.01 | locus YGL086W, strain mad1, stronger effect = lower value 0.997 | locus YGL167C, strain pmr1, stronger effect = lower value 1.03 | locus YGL173C, strain kem1, stronger effect = lower value 1.01 | locus YGL227W, strain vid30, stronger effect = lower value 1.02 | locus YGL240W, strain doc1, stronger effect = lower value 1.01 | locus YGL248W, strain PDE1, stronger effect = lower value 1.01 | locus YGL253W, strain hxk2, stronger effect = lower value 1.01 | locus YGR078C, strain PAC10, stronger effect = lower value 1.01 | locus YGR135W, strain pre9, stronger effect = lower value 1.01 | locus YGR229C, strain SMI1, stronger effect = lower value 0.998 | locus YGR252W, strain gcn5, stronger effect = lower value 0.923 | locus YHR013C, strain ard1, stronger effect = lower value 1.02 | locus YHR027C, strain rpn1, stronger effect = lower value 1.01 | locus YHR030C, strain SLT2, stronger effect = lower value 1.01 and 0.991 | locus YHR079C, strain IRE1 (second series), stronger effect = lower value 1.03 | locus YHR079C, strain IRE1, stronger effect = lower value 0.991 | locus YHR094C, strain hxt1, stronger effect = lower value 1.01 | locus YHR129C, strain ARP1, stronger effect = lower value 1.01 | locus YHR142W, strain chs7, stronger effect = lower value 1.03 | locus YHR200W, strain rpn10, stronger effect = lower value 1.01 | locus YIL066C, strain RNR3, stronger effect = lower value 1.02 | locus YIL073C, strain SPO22, stronger effect = lower value 1.03 | locus YIL125W, strain kgd1, stronger effect = lower value 1.01 | locus YIR030C, strain dcg1, stronger effect = lower value 1.01 | locus YJL092W, strain hpr5, stronger effect = lower value 1.01 | locus YJL095W, strain BCK1 (second series), stronger effect = lower value 1.02 | locus YJL095W, strain BCK1, stronger effect = lower value 1.01 | locus YJL115W, strain asf1, stronger effect = lower value 1.01 | locus YJL129C, strain trk1, stronger effect = lower value 1.02 | locus YJL134W, strain LCB3, stronger effect = lower value 1 | locus YJL154C, strain vps35, stronger effect = lower value 1.02 | locus YJL164C, strain tpk1, stronger effect = lower value 1.01 | locus YJL166W, strain qcr8, stronger effect = lower value 1.02 | locus YJL168C, strain set2, stronger effect = lower value 1.01 | locus YJL187C, strain SWE1 (second series), stronger effect = lower value 1.02 | locus YJL187C, strain SWE1, stronger effect = lower value 1.02 | locus YJR043C, strain POL32, stronger effect = lower value 1.01 | locus YJR066W, strain TOR1, stronger effect = lower value 0.96
